# Measured values published in the supplement of paper PMC10338343.
# ± gives the standard deviation.
# Test system: MILI (PIWIL2) piRISC loaded with piRNA #1 (26 nt)
# Experiment: pre-steady-state target cleavage rate (min^-1); guide: piRNA #1 5'p-UGAGGUAGUAGGUUGUAUAGUAUCCA; MIWI and MILI are mouse PIWI proteins and EfPiwi is from a freshwater sponge; tags in brackets are library labels; higher = faster piRNA-guided slicing of the target
# Details: auxiliary factor: 500 nM mouse GTSF1
# Summary of the method: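 In HEPES–potassium acetate buffer at 33 °C, […] transcribed, DNA-blocked target RNA library was mixed with 1 nM active affinity-purified piRISC carrying one synthetic guide, with or without 500 nM GTSF1 partner protein, for 0–8 or 0–960 min. Uncleaved targets were sequenced and normalised to depth and to weakly complementary targets; three trials were pooled and k3 was capped at 0.0001 min^-1. The pre-steady-state cleavage rate followed from a burst-and-steady-state fit.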
# 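Further: 1 nM active piRISC with 0.1 nM target library at 33 °C single turnover.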
row,Sequence,pre-steady-state target cleavage rate
1,GGAGAGCAUACUAUACAACCUACAACCUCA,0.133 ± 0.015
2,GGAGACCUAUGAUUACAACCUACUACCUCG [g2:g17:cont:t1G],0.00649 ± 0.0032
3,GGAGACCUAUGAUUGACAACCUACUACCUCA,0.00768 ± 0.0032
4,GGAGACCUUACUAUAGAACCUACUACGUCA,0.0503 ± 0.012
5,GGAGACCUAUCUAUACAACCUACUAGCUCA,0.0827 ± 0.014
6,GGAGACCUAUGUAAACAACCUACAACCUCA,0.0135 ± 0.0041
7,GGAGACCUAUCUAUACAACCUACUUCCACA,0.0447 ± 0.011
8,GGAGACCUAUGAUAACAACCUACUACCUCC [g2:g16:cont:t1C],0.00493 ± 0.0021
9,GGAGACCUAUGAUAACAACCUACCACCUCA,0.00342 ± 0.0032
10,GGAGACCUAUGAUAUGUUUCUACUACCUCA,< 0.0001
11,GGAGACCUAUGAUUACAAUCUACUACCUCA,0.00319 ± 0.0026
12,GGAGACCUAUCUAUACAACCUACUUCGUCA,0.0271 ± 0.0057
13,GGAGACCUAUGAUUACAACCUAAUACCUCA,0.00387 ± 0.0022
14,GGAGACCUAUCUAUUCAUCCUACUACCUCA,0.172 ± 0.021
15,GGAGACCUAUGAAUACAACCUACUACCUCC [g2:g18:cont:t1C],0.0111 ± 0.0027
16,GGAGACCUAACUAUUCAACCUACAACCUCA,0.129 ± 0.021
17,GGAGACGAUACUAUACAUCCUACUACCACA,0.334 ± 0.021
18,GGAGACCUAACUAUACAUCGUACUACCUCA,0.0246 ± 0.0074
19,GGAGACCUAACUAUACAUGCUACUACCUCA,0.0788 ± 0.013
20,GGAGACCUUAGUAUACAAGCUACUACCUCA,0.174 ± 0.012
21,GGAGACCUAUGAAUACAACCUAGCUACCUCA,0.00489 ± 0.0025
22,GGAGACCUUACUAUUCAACCUACAACCUCA,0.12 ± 0.013
23,GGAGACCUUACUAUACUUCCUACUACCUCA,0.127 ± 0.011
